Experimental data as given in PubChem BioAssay.
Values without a mark were called inactive. How the calls were made is not given here.

Target: Pantothenate synthetase (Mycobacterium tuberculosis (strain ATCC 25618 / H37Rv)) (UniProt P9WIL5)
Experiment: Recombinant Mtb pantothenate synthetase (PanC) inhibitors, coupled enzyme, confirmatory (AID 375);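 further: 0% = full reaction with vehicle and 100% = no enzyme background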
Settings: coupled enzyme assay; at 10 µM, stronger effect = higher value

Sequence of Pantothenate synthetase (Mycobacterium tuberculosis (strain ATCC 25618 / H37Rv)) (P9WIL5 whole entry, looked up): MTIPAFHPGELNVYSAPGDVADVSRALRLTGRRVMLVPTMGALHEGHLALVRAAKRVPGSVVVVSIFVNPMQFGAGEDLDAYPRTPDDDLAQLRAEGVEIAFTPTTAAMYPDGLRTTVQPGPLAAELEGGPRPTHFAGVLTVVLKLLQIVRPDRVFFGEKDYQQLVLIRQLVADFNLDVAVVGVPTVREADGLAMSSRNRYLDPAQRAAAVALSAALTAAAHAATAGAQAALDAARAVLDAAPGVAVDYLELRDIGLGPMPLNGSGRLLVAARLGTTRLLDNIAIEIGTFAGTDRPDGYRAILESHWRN

SMILES	inhibition
CC(C)COc1ccc(C2NC(=O)NC2=O)cc1 (centres undefined)	0%
COc1cc(C(=O)N2CCN(c3cc(Cl)ccc3Cl)CC2)cc(OC)c1OC	1%
CCOC(=O)c1cnc(SC2CC(=O)N(c3ccc(OC)c(OC)c3)C2=O)nc1N (centres undefined)	0%
Nc1nc(Nc2ccc(Cl)cc2Cl)nc(C(F)(F)F)n1	0%
CC(C)OC(=O)c1cc(=O)[nH]c2ccccc12	0%
CCOC(=O)c1ccc(NC(=O)CCc2c(C)nc3ncnn3c2C)cc1	1%
O=C(C1CCCO1)N1CCN(C(c2ccccc2)c2ccccc2)CC1 (centres undefined)	0%
O=C(CN1C(=O)CCSc2ccccc21)Nc1ccccc1	0%
CCOc1ccc(N(CC(=O)NC2CCCCC2)S(=O)(=O)c2c(C)noc2C)cc1	0%
CCc1ccc(N2CC(C(=O)OCC(=O)NC3CCS(=O)(=O)C3)CC2=O)cc1 (centres undefined)	0%
O=C(C1COc2ccccc2O1)N1CCCC1 (centres undefined)	0%
CCCC1CCC(C(=O)Nn2c(C)nc3ccccc3c2=O)CC1 (centres undefined)	8%
COc1ccc(C(=O)Nc2ccc(S(=O)(=O)Nc3onc(C)c3C)cc2)cc1	1%
Cc1ccc(C)c(N2CCN(C(=O)C3CCN(S(=O)(=O)c4c(C)noc4C)CC3)CC2)c1	4%
C=CCNc1nnc(SC2CC(=O)N(c3ccc(OC)cc3)C2=O)s1 (centres undefined)	0%
CCN(CC)CCNC(=O)c1ccc(CS(=O)(=O)c2ccc(Br)cc2)o1	0%
Cc1onc(-c2c(Cl)cccc2Cl)c1C(=O)NCCN1CCOCC1	6%
Cc1noc(C)c1S(=O)(=O)Nc1c(C)n(C)n(-c2ccccc2)c1=O	5%
CC1=C(C(=O)NC2CCCC(C)C2C)C2(CCCCC2)OC1=O (centres undefined)	0%
